# Assay results from paper PMC11062922 (Nature Chemical Biology, 2023).
# Experiments:
# PTK2 = system: PTK2; parameters: species or system human, MV4-11 + K-562 + COLO205 + SK-N-BE2 + OVCAR-8; conditions: read-out: apparent Kd; compound concentrations: 100 nM and 1000 nM (sheet 'Samples'), CATDS: 1; n = 1
# RIPK3 = system: RIPK3; parameters: species or system human, MV4-11 + K-562 + COLO205 + SK-N-BE2 + OVCAR-8; conditions: read-out: apparent Kd; compound concentrations: 100 nM and 1000 nM (sheet 'Samples'), CATDS: 0.41855483652365999; n = 1
# PRKCQ = system: PRKCQ; parameters: species or system human, MV4-11 + K-562 + COLO205 + SK-N-BE2 + OVCAR-8; conditions: read-out: apparent Kd; compound concentrations: 100 nM and 1000 nM (sheet 'Samples'), CATDS: 1; n = 1
# RET = system: RET; parameters: species or system human, MV4-11 + K-562 + COLO205 + SK-N-BE2 + OVCAR-8; conditions: read-out: apparent Kd; compound concentrations:100 nM and 1000 nM (sheet 'Samples'); n = 1
# RAB5C = system: RAB5C; parameters: species or system human, MV4-11 + K-562 + COLO205 + SK-N-BE2 + OVCAR-8; conditions: read-out: apparent Kd; compound concentrations: 100 nM and 1000 nM (sheet 'Samples'), CATDS: 1; n = 1
# PRKAG1 = system: PRKAG1; parameters: species or system human, MV4-11 + K-562 + COLO205 + SK-N-BE2 + OVCAR-8; conditions: read-out: apparent Kd; compound concentrations:100 nM and 1000 nM (sheet 'Samples'); n = 1
# PRKAG2 = system: PRKAG2; parameters: species or system human, MV4-11 + K-562 + COLO205 + SK-N-BE2 + OVCAR-8; conditions: read-out: apparent Kd; compound concentrations:100 nM and 1000 nM (sheet 'Samples'); n = 1
# PRKX;PRKY = system: PRKX;PRKY; parameters: species or system human, MV4-11 + K-562 + COLO205 + SK-N-BE2 + OVCAR-8; conditions: read-out: apparent Kd; compound concentrations: 100 nM and 1000 nM (sheet 'Samples'), CATDS: 0.167379705383528; n = 1
# RABL3 = system: RABL3; parameters: species or system human, MV4-11 + K-562 + COLO205 + SK-N-BE2 + OVCAR-8; conditions: read-out: apparent Kd; compound concentrations:100 nM and 1000 nM (sheet 'Samples'); n = 1
# TGFBR1 = system: TGFBR1; parameters: species or system human, MV4-11 + K-562 + COLO205 + SK-N-BE2 + OVCAR-8; conditions: read-out: apparent Kd; compound concentrations:100 nM and 1000 nM (sheet 'Samples'); n = 1
# TNIK = system: TNIK; parameters: species or system human, MV4-11 + K-562 + COLO205 + SK-N-BE2 + OVCAR-8; conditions: read-out: apparent Kd; compound concentrations:100 nM and 1000 nM (sheet 'Samples'); n = 1
# SMC4 = system: SMC4; parameters: species or system human, MV4-11 + K-562 + COLO205 + SK-N-BE2 + OVCAR-8; conditions: read-out: apparent Kd; compound concentrations: 100 nM and 1000 nM (sheet 'Samples'), CATDS: 0.57123951593094102; n = 1
# PRKCZ = system: PRKCZ; parameters: species or system human, MV4-11 + K-562 + COLO205 + SK-N-BE2 + OVCAR-8; conditions: read-out: apparent Kd; compound concentrations:100 nM and 1000 nM (sheet 'Samples'); n = 1
# SMC2 = system: SMC2; parameters: species or system human, MV4-11 + K-562 + COLO205 + SK-N-BE2 + OVCAR-8; conditions: read-out: apparent Kd; compound concentrations: 100 nM and 1000 nM (sheet 'Samples'), CATDS: 0.46661242360410599; n = 1
# STK10 = system: STK10; parameters: species or system human, MV4-11 + K-562 + COLO205 + SK-N-BE2 + OVCAR-8; conditions: read-out: apparent Kd; compound concentrations: 100 nM and 1000 nM (sheet 'Samples'), CATDS: 0.394091035560725; n = 1
# DJA1 = system: T1, DJA1; conditions: read-out: apparent Kd; compound concentrations:100 nM and 1000 nM (sheet 'Lestaurtinib' of Supplementary Table 1),run:Lestaurtinib_02482_R2,Plate:MR011; n = 1
# T1 construct: gene DNAJA1
# PIK3CG = conditions: read-out: apparent Kd; compound concentrations:100 nM and 1000 nM (sheet 'Lestaurtinib' of Supplementary Table 1),run:Lestaurtinib_02487_R1,Plate:MR012; n = 1
# PIM1 = conditions: read-out: apparent Kd; compound concentrations:100 nM and 1000 nM (sheet 'Lestaurtinib' of Supplementary Table 1),run:Lestaurtinib_02487_R1,Plate:MR012; n = 1
# PIP4K2C = conditions: read-out: apparent Kd; compound concentrations:100 nM and 1000 nM (sheet 'Lestaurtinib' of Supplementary Table 1),run:Lestaurtinib_02487_R1,Plate:MR012; n = 1
# PKN3 = conditions: read-out: apparent Kd; compound concentrations:100 nM and 1000 nM (sheet 'Lestaurtinib' of Supplementary Table 1),run:Lestaurtinib_02487_R1,Plate:MR012; n = 1
compound,measurement,setting,value
COc1cc2c(cc1Nc1nc(Nc3cccc(F)c3C(N)=O)c3cc[nH]c3n1)N(C(=O)CN1CCN(C(C)C)CC1)CC2 [GSK1751853A],potency estimated from few doses,PTK2,1210 nM
c1ccc(Oc2ccc(Nc3ccnc4ccc(-c5ccccn5)cc34)cc2)cc1 [GW407034X],potency estimated from few doses,RIPK3,429 nM
CO/N=C(\c1ccccc1)c1cnn(-c2ccccc2)c1N [RO1163374-000],potency estimated from few doses,PRKCQ,2210 nM
Cl.O=C(Nc1ccc(Oc2ccc3[nH]c(NC(=O)c4ccccc4)nc3c2)cc1)Nc1cc(C(F)(F)F)ccc1F [GW709042A],potency estimated from few doses,RET,1420 nM
Fc1ccc(-c2c(-c3ccncc3)n(CCN3CCOCC3)c3cccnc23)cc1 [RO1154507-000],potency estimated from few doses,RAB5C,223 nM
COc1ccccc1-c1ccc2c(NC(=O)C3CC3)n[nH]c2n1 [SB-711239],potency estimated from few doses,PRKAG1,1190 nM
same,potency estimated from few doses,PRKAG2,1270 nM
CC1=C(C(=O)Nc2cc3cn[nH]c3cc2F)C(c2ccc(C(F)(F)F)cc2)CC(=O)N1 (centres unmarked) [GSK429286A],potency estimated from few doses,PRKX;PRKY,2000 nM
Cc1cccc(-c2n[nH]cc2-c2ccc3ncccc3n2)n1 [GW786460X],potency estimated from few doses,RABL3,1260 nM
same,potency estimated from few doses,TGFBR1,1.39 nM
same,potency estimated from few doses,TNIK,1720 nM
CCCNC(=O)Nc1ccc(N(C)c2ccnc(NC3CC3)n2)cc1 [GW818933X],potency estimated from few doses,SMC4,1120 nM
O=C(Nc1n[nH]c2cc(-c3cccs3)ccc12)C1CC1 [SB-731284],potency estimated from few doses,PRKCZ,1850 nM
N#Cc1ccc(C(=O)c2cnn(-c3ccc(F)cc3)c2N)cc1 [RO1153198-000],potency estimated from few doses,SMC2,2040 nM
COc1cc2ncn(-c3cc(OCC4CCCO4)c(C(N)=O)s3)c2cc1OC (centres unmarked) [GSK204607A],potency estimated from few doses,STK10,614 nM
Lestaurtinib,potency estimated from few doses,DJA1,1330 nM
same,potency estimated from few doses,PIK3CG,1570 nM
same,potency estimated from few doses,PIM1,860 nM
same,potency estimated from few doses,PIP4K2C,86.5 nM
same,potency estimated from few doses,PKN3,755 nM
